# ABCB6 inh 2 – ABCB6 transporter inhibitors, primary screen, K562-ABCB6 cells, flow cytometry, MLPCN library; ATP-binding cassette sub-family B member 6 (Homo sapiens), Q9NP58; K562-ABCB6 porphyrin accumulation, 1 h; hits give low values; fluorescence ratio to DMSO, % at 10 µM; 360,000 tested, 0.19% active; AID 602162, 2011;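 active = fluorescence ratio to DMSO below 75%, the collection mean minus 3 SD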;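 note: signal is porphyrin accumulated inside mitochondria; 100% equals median channel fluorescence of DMSO control wells; lower ratio means ABCB6 inhibition with less porphyrin fluorescence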
# CendR NRP1 mod – modulators of CendR peptide binding to NRP-1, primary screen, biochemical, fluorescence polarization, uHTS; 360,000 tested, 0.85% active; FAM-RPARPAR peptide binding to NRP-1; AID 602438, 2012; Neuropilin-1 (Homo sapiens), O14786; inhibition, % at 25 µM;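 active = inhibition or corrected inhibition above about 18%, plus a signal ratio from 0.5 to 1.5, limit read from the data, passing the limit was not always enough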
# Target sequence (O14786 whole entry, looked up): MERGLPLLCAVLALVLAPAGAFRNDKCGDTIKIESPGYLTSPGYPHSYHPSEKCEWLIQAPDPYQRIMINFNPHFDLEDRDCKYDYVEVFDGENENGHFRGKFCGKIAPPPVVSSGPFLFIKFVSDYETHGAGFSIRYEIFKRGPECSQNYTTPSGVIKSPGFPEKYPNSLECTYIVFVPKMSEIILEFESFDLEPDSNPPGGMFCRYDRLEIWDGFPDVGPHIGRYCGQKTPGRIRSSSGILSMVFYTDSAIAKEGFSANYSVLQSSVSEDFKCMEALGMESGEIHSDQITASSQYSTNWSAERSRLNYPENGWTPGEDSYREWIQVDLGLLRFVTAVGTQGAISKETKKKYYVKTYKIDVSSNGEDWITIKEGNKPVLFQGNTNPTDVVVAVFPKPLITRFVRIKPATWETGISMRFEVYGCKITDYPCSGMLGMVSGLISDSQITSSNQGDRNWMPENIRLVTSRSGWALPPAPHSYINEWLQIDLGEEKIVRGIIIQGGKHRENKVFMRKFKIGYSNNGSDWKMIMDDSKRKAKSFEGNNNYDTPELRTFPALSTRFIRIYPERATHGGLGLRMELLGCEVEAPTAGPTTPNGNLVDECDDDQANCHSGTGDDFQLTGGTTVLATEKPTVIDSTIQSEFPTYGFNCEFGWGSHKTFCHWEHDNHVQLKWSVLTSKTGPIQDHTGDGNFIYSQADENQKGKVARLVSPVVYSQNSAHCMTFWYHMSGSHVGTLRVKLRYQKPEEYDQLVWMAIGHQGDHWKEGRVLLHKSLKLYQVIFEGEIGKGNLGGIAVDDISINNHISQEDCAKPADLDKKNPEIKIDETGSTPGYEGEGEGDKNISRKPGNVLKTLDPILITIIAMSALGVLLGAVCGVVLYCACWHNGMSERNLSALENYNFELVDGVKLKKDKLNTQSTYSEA
# INS-1E GSIS act – GLuc luminescence reporter in INS-1E cells, primary screen for activators of glucose-dependent secretion of insulin | 370,000 tested, 0.61% active | activation, % at 16.6 µM | INS-1E GLuc reporter insulin secretion, 2-3 h;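 active = lowest replicate activation of at least 40%, so every replicate reaches that level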;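 note: 0% = median of neutral control wells and 100% = median of IBMX positive control wells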
# ARNT-TACC3 inh – disruptors of ARNT/TACC3 protein interaction, primary screen, biochemical, AlphaScreen, single concentration; AID 623870, 2012; AlphaScreen His-ARNT PAS-B/GST-TACC3 binding, luminescence; TACC3 fragment carries E629A point mutation; 390,000 tested, 0.66% active; inhibition, % at 9.99 µM;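 active = mean inhibition of replicates at least 50% and at least half of replicates each reaching 50%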;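 note: 0% = complete ARNT plus TACC3 wells and 100% = ARNT alone without TACC3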
# hiPSC survival – enhancers of single-cell hiPSC survival, primary screen, ATPlite luminescence. 100% = ROCK inhibitor wells, 0% = DMSO. 360,000 tested, 0.044% active. survival enhancement, % at 20 µM; in the data active = survival enhancement above about 18%;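 note: cells exposed to compounds for 16 hours before the ATP read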
# Active calls of the source: *; / = no result shown. This is a sample that favours compounds with a hit; in the whole collection about 1.8% have one here.
SMILES,ABCB6 inh 2,CendR NRP1 mod,INS-1E GSIS act,ARNT-TACC3 inh,hiPSC survival
O=C(c1cc(-c2ccccc2)on1)N1CCCC1,91,-8,/,-5,-3
COc1ccc2c3c([nH]c2c1)[C@H](CO)N(Cc1ccccc1Cl)CC31CCN(C(C)=O)CC1,/,/,2,/,/
CN1CCN(C(=O)c2c(O)c3cccc4c3n(c2=O)CCC4)CC1,99,4,/,-7,-1
Cc1cccc(OCC(=O)NC(=S)NNC(=O)c2ccncc2)c1,97,-5,5,56*,0
CCOC(=O)C1CCCN(C(=O)C2c3ccccc3Oc3ccccc32)C1 (centres undefined),92,136,/,6,14
OCCN1CNC(=S)NC1,93,5,4,-2,1
Cc1ccccc1Cn1ccc(NC(=O)c2cc3nc(-c4ccco4)cc(C(F)(F)F)n3n2)n1,94,-9,66*,-1,3
COc1cnc(-c2ccccn2)nc1Oc1ccccc1,104,-14,26,82*,5
Cc1noc(C)c1S(=O)(=O)Nc1ccc2c(c1)C(=O)N([C@H](C)CO)C[C@H](C)[C@@H](CN(C)S(=O)(=O)c1cccs1)OCCCC[C@H](C)O2,/,/,-4,-1,/
O=C(Nc1nnc2n1CCS2)c1ccc(Br)o1,102,4,24,46*,0
Cc1nccn1CC(=O)N/N=C/c1ccccc1O,97,-6,35,74*,0
O=C(NCC1CCCO1)C1CCC(N2C(=O)c3ccccc3C2=O)CC1 (centres undefined),97,0,81*,-5,4
Cc1noc(C)c1S(=O)(=O)Nc1ccc2c(c1)CC(=O)N([C@@H](C)CO)C[C@@H](C)[C@@H](CN(C)C(=O)NC1CCCCC1)O2,/,/,-11,6,/
CC1SCC(=O)N(CC(=O)NCc2ccccc2)C1=O (centres undefined),100,14,4,-1,-4
Cc1[nH]n(-c2ccccc2)c(=O)c1C(C[N+](=O)[O-])c1ccc(Br)cc1 (centres undefined),82,-10,/,48*,-2
O=c1c(Br)ccc(Br)cc1Br,19*,-11,-4,-11,5
CC(=O)c1ccc(S(=O)(=O)N2CCN(CC(=O)Nc3ccccc3C(=O)NC3CC3)CC2)cc1,96,17*,19,-2,0
CCC(C)(C)c1ccc(OCCCC[n+]2ccc(C)cc2)c(C(C)(C)CC)c1,/,/,560*,/,/
O=C(Nc1ccc(-c2csc(Nc3ccccc3)n2)cc1)c1ccccc1,100,13,-1,-21,2
OCC[C@@H]1C[C@H](O)[C@@H](O)[C@@]2(CCCO2)O1,94,24*,8,5,6
NNc1ccc([N+](=O)[O-])c2[nH][nH]c(=O)c12,106,29*,/,/,2
CS(=O)(=O)Nc1ccc2c(c1)[C@@H]1C[C@H](CC(=O)NCc3cccnc3)O[C@@H](CO)[C@@H]1O2,/,/,2,-7,/
CS(=O)(=O)c1cnc(-c2ccccc2)nc1Oc1ccc(F)cc1,96,-12,65*,-6,1
CNC(=S)NN(c1ccccc1)c1ccccc1,100,44*,12,-6,3
Cc1cc(C)c(C#N)c(N2CCN(CCOc3ccc(Cl)cc3)CC2)n1,99,27*,7,0,1
SMILES,ABCB6 inh 2,CendR NRP1 mod,INS-1E GSIS act,ARNT-TACC3 inh,hiPSC survival
Cc1ccc(C)c(Cc2c(C)nc3c(C(=O)NCc4ccc5c(c4)OCO5)cnn3c2C)c1,/,/,8,/,/
O=C(NC[C@@H]1N[C@@H](CO)[C@H]1c1ccc(-c2ccccc2F)cc1)c1ccccc1,/,/,-32,4,/
Cn1c(=O)c(C(=O)NNC(=O)c2cccc(Cl)c2)c(O)c2ccccc21,99,-7,545*,-1,0
COc1ccc(-c2ccc(C#N)c(SCC(=O)NC3CC3)n2)cc1OC,105,8,/,-3,0
CC(C)NC(=O)N(C)C[C@@H]1Oc2c(NS(C)(=O)=O)cccc2C(=O)N(C)C[C@@H]1C,/,/,12,/,/
Cc1ccc(S(=O)(=O)Nc2ccc3c(c2)CC(=O)N([C@@H](C)CO)C[C@@H](C)[C@@H](CN(C)C)O3)cc1,/,/,13,-1,/
CCN1CCN(CCCNC(=O)c2ccc(/C=C3/Sc4ccccc4N(Cc4ccccc4F)C3=O)cc2)CC1,101,5,100*,13,0
CC1(OC(=O)CCc2ccccc2)C(=O)C=C2C=C(c3ccc(C#N)cc3)N(C3CCCC3)C=C2C1=O (centres undefined),98,30*,/,1,-1
CCOC(=O)C1CCCN(Cc2nc(N)nc(Nc3ccccc3)n2)C1 (centres undefined),104,-16,/,48*,0
COc1ccc(NC(=O)c2cn(-c3ccccc3)nc2-c2ccncc2)cc1,96,10,9,-3,-1
COc1ccccc1NC(=O)NCCCN1CCN(c2cccc(Cl)c2)CC1,98,4,-12,48*,-2
COCCNc1nc(NCc2ccccc2)nc2ccsc12,89,6,/,/,3
Cc1nccn1CCCN1C(=O)CNC1=S,103,2,-14,0,0
N=c1c2c(n(Cc3ccc(F)cc3)c3c1CCC3)CCCC2,99,24*,-10,-2,-2
C[C@H]1CN([C@@H](C)CO)C(=O)c2cc(NS(C)(=O)=O)ccc2O[C@@H]1CN(C)Cc1ccc(Cl)c(Cl)c1,/,/,-16,-1,/
Cc1ccc(S(=O)(=O)Nc2ccc3c(c2)C(=O)N([C@H](C)CO)C[C@@H](C)[C@@H](CN(C)Cc2ccncc2)OCCCC[C@@H](C)O3)cc1,/,/,-26,-4,/
Cc1ccc2nc(Cl)nc(-c3ccccc3)c2c1,98,14,51*,-3,0
COc1ccc(CN(C)C(=O)COC(=O)c2ccc3c(c2)OCO3)cc1OC,107,-1,64*,-3,1
CC1=CC(C)C2(CO)COC(c3cccnc3)C1C2C (centres undefined),89,27*,-3,/,2
COc1cccc(C(=O)Nc2ccc3c(c2)OC[C@@H](C)N(C(C)=O)C[C@H](C)[C@H](OC)CN(C)C3=O)c1,/,/,-5,-2,/
Cc1cc(C)n(C2CC(=O)N(c3cc(Cl)cc(Cl)c3)C2=O)n1 (centres undefined),101,35*,-12,15,0
CCn1c(SC(C)C(=O)Nc2nccs2)nnc1-c1ccncc1 (centres undefined),96,24*,3,2,0
